High-throughput results: PubChem, National Center for Advancing Translational Sciences (NCATS)
The list is not random: actives were taken first. Their share in the collection is about 9.2%.
ALDH1A1 block = ALDH1A1 (human) enzyme inhibition | AID 1030 | Purified ALDH1A1, NADH fluorescence, propionaldehyde substrate | Potency, µM (series often up to 75.3 µM), for inactives: top-dose activity, negative = inhibition, usual class: inhibitors | P00352 | 220,000 compounds, 7.3% hits;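 also: plate controls were no enzyme wells and a reference inhibitor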
Target sequence (P00352 whole entry, looked up): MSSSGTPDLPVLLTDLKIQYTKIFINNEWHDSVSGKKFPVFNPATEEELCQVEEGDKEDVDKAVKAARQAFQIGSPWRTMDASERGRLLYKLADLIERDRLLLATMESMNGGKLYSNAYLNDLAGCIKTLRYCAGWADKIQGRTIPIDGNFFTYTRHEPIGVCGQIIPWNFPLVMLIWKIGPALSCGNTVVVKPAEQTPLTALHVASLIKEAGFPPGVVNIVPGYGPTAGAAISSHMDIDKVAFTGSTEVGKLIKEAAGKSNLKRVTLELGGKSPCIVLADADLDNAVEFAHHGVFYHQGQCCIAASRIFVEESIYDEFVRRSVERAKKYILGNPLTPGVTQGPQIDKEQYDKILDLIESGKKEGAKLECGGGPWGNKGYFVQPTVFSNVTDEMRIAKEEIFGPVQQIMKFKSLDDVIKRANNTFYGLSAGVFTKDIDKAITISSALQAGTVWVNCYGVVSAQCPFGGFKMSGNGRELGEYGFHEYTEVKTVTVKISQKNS
HTT aggregate = inhibitors of mutant huntingtin aggregate formation in PC12 cells; PC12 HttQ103-GFP aggregates, Acumen cytometry, 40 h; Potency, µM (series often up to 46.1 µM), for inactives: at the top dose activity change, negative = inhibition, actives largely listed as inhibitors; 220,000 compounds, 1.1% hits; active = well fitted curve in the direction sought with a large enough effect; inconclusive = small, poorly fitted or top-dose-only effect, or another doubt; inactive = no such curve, though single readings can be large; an effect the other way counts as inactive or inconclusive; also: % is scaled to controls: 0 for no effect and ±100 for the full control effect; nearly all actives have a fitted effect of over 60% in size
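Using laser scanning cytometry, GFP-positive aggregates were counted after lysis of PC12 cells induced with 100 nM tebufenozide to express HTT exon 1 Q103–GFP. Compounds were tested in titration.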
Lamin A splicing = modulators of lamin A splicing; HeLa LMNA splicing GFP/RFP minigene ratio, 48 h; Potency, µM (highest dose often 46.1 µM), for inactives: at the highest dose ratio change, negative = inhibition, actives largely listed as inhibitors; 200,000 compounds, 0.01% hits; AID 1487; active = well fitted inhibition curve with a large enough effect in the signal ratio, with a control signal flat, not every such curve was filed as active; inconclusive = small, poorly fitted or top-dose-only effect, or effect the other way, or a change in a side signal; the % refers to the signal ratio; also: % is scaled to controls: 0 for no effect and ±100 for the full control effect
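S3 HeLa cells stably expressing lamin A-EGFP splicing minigene plus DsRed2, 600 cells/well, 48 h compound exposure at 37C. Laser-scanning cytometry; analysed as GFP (500-530 nm)/RFP (575-640 nm) total intensity ratio; 0.5% DMSO vehicle.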
JMJD2E inh = blocks human JMJD2E demethylase activity. AID 2147. JMJD2E catalytic domain, FDH-coupled NADH fluorescence (FDH is formaldehyde dehydrogenase). Potency, µM (series often up to 57.1 µM), without a hit: at the top dose activity change, negative = inhibition, most hits filed as inhibitors. 230,000 compounds, 1.6% hits;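 also: 0% = wells with enzyme and -100% = buffer wells without enzyme; nearly all actives have a fitted effect of over 50% in size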
HPGD inh = HPGD (human) dehydrogenase inhibition; P15428; purified HPGD, NADH fluorescence kinetic, PGE2 substrate; Potency, µM, inactives show at the top dose activity change, negative = inhibition, actives largely listed as inhibitors; 150,000 compounds, 4.3% hits; AID 894; also: % is scaled to controls: 0 for no effect and ±100 for the full control effect
Target sequence (P15428 whole entry, looked up): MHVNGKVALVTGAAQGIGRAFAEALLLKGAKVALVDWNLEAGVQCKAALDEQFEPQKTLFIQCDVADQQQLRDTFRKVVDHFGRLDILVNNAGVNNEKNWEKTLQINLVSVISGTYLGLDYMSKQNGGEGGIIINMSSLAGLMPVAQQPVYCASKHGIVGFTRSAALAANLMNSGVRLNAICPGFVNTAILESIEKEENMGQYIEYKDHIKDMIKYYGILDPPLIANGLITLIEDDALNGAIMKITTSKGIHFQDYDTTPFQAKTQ
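20 nM HPGD preincubated 15 min at room temperature with compound in 50 mM Tris-HCl pH 8, 0.01% Tween 20. Started with 1 mM NAD+ and 30 uM prostaglandin E2; NADH fluorescence (360/450 nm) read 5 times over 30-s intervals, last minus first.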
HTT ATP protect = cytoprotection in Huntington HTT-Q103 PC12 cell model; PC12 HTT-Q103 induced, cytoprotection, ATP luminescence, 40 h; Potency, µM (top dose mostly 56.4 µM), for inactives: cytoprotection (ATP increase), actives largely listed as activators; 230,000 compounds, 0.14% hits; AID 1471; active = well fitted curve in the direction sought with a large enough effect; inconclusive = small, poorly fitted or top-dose-only effect, or another doubt; inactive = no such curve, though single readings can be large; an effect the other way counts as inactive or inconclusive; also: % of control where 0% means no effect; nearly all actives have a fitted effect of over 45% in size
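PC12 cells with ecdysone-inducible HTT exon 1 Q103-GFP, induced with 100 nM tebufenozide and co-treated with library compounds in a dose series (1536-well, 1500 cells/well). Cytoprotection read as ATP content by ATPlite luminescence.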
The depositor's hits bear a star; ? = inconclusive; . = no result shown; ! = a repeat was not active; [ ] = remark or other dose. Unless noted, calls follow the shape of the dose curve; as a rule, active = well fitted inhibition curve with a large enough effect (not every such curve was filed as active); inconclusive = small, poorly fitted or top-dose-only effect, or another doubt; inactive = no such curve, though single readings can be large or run the other way. Potency is read from the fitted curve at half-maximal effect.

SMILES	ALDH1A1 block	HTT aggregate	Lamin A splicing	JMJD2E inh	HPGD inh	HTT ATP protect
CN(C)C(=O)c1ccc(-c2nccc(-n3ccnc3)n2)cc1	5.5%	.	5.0%	.	.	-25.1%
COc1ccc(OC)c(CNS(=O)(=O)c2ccc(-c3coc(C)n3)cc2)c1	.	.	-5.4%[46 µM]	.	.	.
CC1CCN(C(=O)c2ccc(NS(C)(=O)=O)cc2)CC1	?	-6.1%	-0.5%	-1.9%	10µM*	-1.6%
O=Cc1ccc(Cl)cc1	-1.5%	.	.	.	-3.5%	-12.0%
Cc1ccc(-n2sc3ccccc3c2=O)cc1S(=O)(=O)N1CCCCC1	2.24µM*	?	?	11.2µM*	1µM*	-4.0%[10 µM]
CCCC1c2c(ccc3ccccc23)Oc2ccc3ccccc3c21	-8.1%[13.5 µM]	.	.	.	-6.2%	4.7%[10 µM]
NC(N)=N/N=C/c1ccccc1	-4.1%	-16.6%	-2.6%	11.5%	-8.0%	7.5%
CN1/C(=C/C2CC(=O)N(c3ccc([N+](=O)[O-])cc3)C2=O)C(C)(C)c2ccccc21 (stereo not drawn)	11.2µM*	3.0%	15.2%	-13.2%	-19.6%	-23.1%
COC(=O)CC1C(C)(C)C(OC(C)=O)[C@@]2(O)C=C3C4CC(=O)OC(c5ccoc5)[C@]4(C)CCC3[C@@]1(C)C2=O (stereo partly drawn)	-2.3%	.	.	1.3%	-0.5%	18.7%
Cc1nn(Cc2ccccc2)c(C)c1/C=N/NC(=O)c1cccnc1	-6.2%	15.7%	-12.8%	2.2%	31.6µM*	5.6%[10 µM]
COc1ccccc1NS(=O)(=O)c1cccc(C(=O)NN)c1	3.98µM*	-12.2%	9.5%	17.8%	-5.2%	-1.3%
COc1ccc(-c2cc(C(F)(F)F)nc(SCC(=O)Nc3sc4c(c3C#N)CCC4)n2)cc1	?	?	-3.4%	?	?	12.8%[10 µM]
O=C1c2oc3ccccc3c(=O)c2C(c2cccc(F)c2)N1CCCO (stereo not drawn)	14.1µM*	?	-2.1%	-8.5%	1.4%	8.9%
O=C(c1ccccc1F)N1CCN(c2ncccn2)CC1	?	12.5%	6.8%	?	-13.9%	-3.2%
Cc1ccc(N2C(=O)CN(Cc3cccs3)C2=S)cc1C	14.2%	-3.6%	-8.5%[46 µM]	-3.6%	.	-45.5%
CC(C)(C)CC(=O)N1CCC(c2nc3c(nnn3Cc3c(F)cccc3Cl)c(=O)[nH]2)CC1	2.5%	-14.4%	-4.1%	-0.1%	.	-13.1%[10 µM]
COCCn1c(=O)c(-c2ccccc2)nc2cnc(OC)nc21	?	.	-1.6%	.	.	-27.2%
Cn1c2c(c(=O)n(C)c1=O)C(C(F)(F)F)(C(F)(F)F)N=C(c1ccc(Cl)cc1)N2	11.7%	1.26µM*	?	5.2%	-9.0%	-64.8%
Cc1ccc(SCCC(=O)N2CCC(C)CC2)cc1	?	-3.5%	?	-7.1%	7.94µM*	4.1%[1.9 µM]
CCCCN1C(=O)C2C3C=CC(C2C1=O)C1C2C(=O)N(CCCC)C(=O)C2C31 (stereo not drawn)	6.3%	-7.0%	-1.0%	0.2%	-8.2%	13.4%[10 µM]
CC(=O)c1ccc(N2CCN(C(=O)c3ccc(NC(=O)C4CCCO4)cc3)CC2)cc1 (stereo not drawn)	-9.1%	-12.9%	-3.0%	-21.1%	25.1µM*	19.6%[1.9 µM]
COc1ccc(C2CC(=O)N3CN(c4ccc(C)c(Cl)c4)CSC3=C2C#N)cc1OC (stereo not drawn)	7.94µM*	19.6%	-16.5%	12.6µM*	?	-17.3%
Cc1oc(C)c2c(=O)ccc3c(c12)OC(N)=C(C#N)C3c1ccc(F)cc1 (stereo not drawn)	14.1µM*	6.3%	?	?	25.1µM*	10.6%
COC(=O)/C(=C/c1cn(C)c2ccccc12)[N+](=O)[O-]	1.78µM*	-1.2%	-10.9%	2.2%	3.55µM*	-7.0%[10 µM]
N=c1ccn(Cc2ccc(Cl)c(Cl)c2)cc1	4.7%	2µM*	?	1.3%	-5.5%	-92.9%[0.074 µM]
SMILES	ALDH1A1 block	HTT aggregate	Lamin A splicing	JMJD2E inh	HPGD inh	HTT ATP protect
CCN(CC)c1nc2c(s1)C(=O)CC(C)(C)C2	12.6µM*	-10.1%[9.22 µM]	15.3%	-0.2%	-13.4%	-17.5%
COC(=O)c1ccccc1NC(=S)NC(=O)COc1ccc(C(C)C)cc1	17.8µM*	-5.5%	-11.5%	0.6%	-13.9%	7.4%[10 µM]
CCCCc1c(O)c2ccccc2n(CCCC)c1=O	?	-26.5%	?	?	?	.
O=C(NC(NC(=S)Nc1cc(Cl)ccc1Cl)C(Cl)(Cl)Cl)c1ccco1 (stereo not drawn)	8.91µM*	?	?	-0.4%	-22.0%	-53.5%
CSCC[C@@H](Nc1nc(-c2ccccc2)nc2c1oc1ccccc12)C(=O)O	11.2µM*	-6.6%	-11.6%	-0.4%	-12.3%	-4.5%[10 µM]
OC(CNCCc1ccccc1)c1ccccc1 (stereo not drawn)	-6.6%	8.3%	1.2%	2.5%	-2.8%	-1.2%
COc1ccccc1CN1CCC2(CCNCC2)CC1	7.8%	.	.	.	-12.0%	-28.8%
COc1ccc(C(=O)C(CN2CCOCC2)c2ccccc2)cc1 (stereo not drawn)	-6.4%	.	?	-2.5%	0.5%	22.4µM*
CCOC(=O)c1c(NC(=O)CSc2ncnc3ccccc23)sc(C)c1C	14.1µM*	6.1%	?	6.8%	-14.5%	.
CCOC(=O)C1CCCN(C2CC(=O)N(c3ccc(C)c(C)c3)C2=O)C1 (stereo not drawn)	10µM*	-3.7%	0.0%	0.9%	-4.4%	-14.3%
COc1ccc(-c2csc(/C(C#N)=C(\O)CSc3nccn3C)n2)cc1OC	8.91µM*	?	-2.2%	?	25.1µM*	-32.2%
COc1cc(NCCCC(C)N)c2ncccc2c1 (stereo not drawn)	22.4µM*	17.8µM*!	3.2%	?	-16.5%	-6.6%[10 µM]
O=C(/C=C/c1ccccc1)NC(NC(=S)Nc1ccc(Cl)cc1)C(Cl)(Cl)Cl (stereo not drawn)	2.1%	-16.2%	?	1.9%	-12.1%	-59.0%
CC1CCCN(C(C(=O)NC2CCCCC2)c2cc3c(cc2[N+](=O)[O-])OCO3)C1 (stereo not drawn)	3.1%	9.3%	-3.8%	3.1%	31.6µM*	-10.3%[10 µM]
Cc1ccc(Cn2nc(C)c(NC(=O)CCCn3nc([N+](=O)[O-])c(Cl)c3C)c2C)cc1	?	5.7%	-4.7%	8.0%	-2.9%	43.1%[10 µM]
O=C(CN1CCN(c2ccc(F)cc2)CC1)Nc1nnc(-c2ccccc2)s1	28.2µM*	8.6%	-1.6%	0.7%	-8.2%	2.6%[10 µM]
O=C(NCc1cccnc1)c1ccccc1-c1nc(-c2ccccc2)no1	20µM*	-23.7%	.	7.7%	.	-68.0%
